Experiment [1] in a line: inhibitors of TNFa-induced NFkB p65 translocation, primary screen, imaging, HUVEC, MLSMR starter and 10KST1 sets (AID 438;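 active = inhibition above 20% together with a positive visual image hit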;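 also: compound added about 3h40 before a 20 min TNFalpha stimulation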;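 as to inhibition: signal is the nuclear over cytoplasmic p65 intensity ratio per well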). The note with it: HUVEC TNFa-induced p65 nuclear translocation; cell count: measured here: nuclei count (cytotoxicity indicator), at 2.08 µM; inhibition: at 2 µM, stronger effect = higher value, 0% TNFa-plus-vehicle, 100% no-TNFa wells.
Experiment [2] is described as follows: reduction of polyQ htt aggregates in cells – imaging, exon1htt(103Q)mCFP cells, high-content imaging, primary screen (AID 483;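 active = visual image review flags a hit and inhibition of aggregation exceeds 20%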;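 also: compound exposure lasted 3 days before fixation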;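 as to nuclei count: percent of the per-plate median nuclei count of sample wells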). The note with it: exon1htt(103Q)mCFP cell line, aggregate imaging, at 2 µM; inhibition of aggregation: stronger effect = higher value; nuclei count: measured here: cell count, toxicity.
Experiment [3] is described as follows: endothelial E-selectin expression blockers – imaging, HUVEC, immunofluorescence, MLSMR starter and 10KST1 sets, primary screen (AID 487;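 active = visually confirmed hit in the image check and inhibition above 20%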;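 as to inhibition: signal is fraction of cell area covered by stained E-selectin grains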;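 as to nuclei count: 100% = median nuclei count of all wells on the same plate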). The note with it: HUVEC TNFalpha-induced E-selectin immunofluorescence imaging, at 2 µM; inhibition: stronger effect = higher value; nuclei count: measured here: cell number, toxicity.
In experiment [4] the target is Voltage-gated potassium channel subunit beta-2 (Rattus norvegicus) (UniProt P62483). Description: inhibitors of rat Kvbeta2 reductase activity – biochemical, NADPH fluorescence, primary screen (AID 622).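 Also: slope of raw intensity against log time taken from 70 to 1610 s.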 The note with it: recombinant KvBeta, 4-cyanobenzaldehyde reduction, at 10 µM, stronger effect = higher value.
The target is the same in experiment [5]. Description: enhancers of rat Kvbeta2 NADPH turnover – biochemical, NADPH fluorescence, primary screen (AID 623;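 active = NADPH fluorescence slope more negative than the mean of all samples by about 3 SD, 99.7% confidence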;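 also: fluorescence intensity change per second fitted from 20 to 320 s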). Particulars: Recombinant KvBeta, NADPH fluorescence decrease slope, 10 min; at 10 µM; stronger effect = lower value.
Experiment [6] addresses Alpha-2C adrenergic receptor (Homo sapiens) (UniProt P18825). The experiment can be described thus: compounds altering alpha2C-coupled GIRK flux – cell-based, HEK293 alpha2C/GIRK1/2, thallium flux, primary screen (AID 624;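 active = fluorescence slope after compound addition differing from the mean of all screened samples at 99.7% confidence, in either direction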;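 also: slope of fluorescence ratio to pre-addition baseline per second over 15 to 24 s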). The note with it: thallium flux BTC fluorescence, at 10 µM, actives lie on both sides.
A short description of experiment [7]: blockers of RIG-like receptor reporter activation – cell-based, Sendai virus stimulus, luciferase, 10K MLSCN set, TLR/RLR signaling modifier project, primary screen (AID 602276;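 active = inhibition at or above 50% at 10 µM; inactive = inhibition below 50%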;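 also: firefly luciferase from ISG56 promoter only with Renilla not read in this screen; 0% = Sendai virus plus DMSO and 100% = medium plus DMSO without virus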). Particulars: HEK293 RL24 IRF3 luciferase reporter, at 10 µM, stronger effect = higher value.
A short description of experiment [8]: TLR3 IRF3 reporter activation blockers – cell-based, poly I:C stimulus, luciferase, 10K MLSCN set, primary screen (AID 602277;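 active = inhibition of the reporter signal at or above 50%; inactive = inhibition below 50%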). The note with it: HEK293-TLR3 RL24 IRF3 luciferase reporter, at 10 µM, stronger effect = higher value.

One may read the inhibition as the change of the read-out against control, counted positive when it falls.

Activity calls are given as the source filed them.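 The calls were made as follows, unless noted: active = fluorescence slope higher than the sample average by over 3 SD (cut at about -0.22 in these data, passing the limit was not always enough); inactive = the rest.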

Chain of Alpha-2C adrenergic receptor (Homo sapiens) (P18825 whole entry, looked up): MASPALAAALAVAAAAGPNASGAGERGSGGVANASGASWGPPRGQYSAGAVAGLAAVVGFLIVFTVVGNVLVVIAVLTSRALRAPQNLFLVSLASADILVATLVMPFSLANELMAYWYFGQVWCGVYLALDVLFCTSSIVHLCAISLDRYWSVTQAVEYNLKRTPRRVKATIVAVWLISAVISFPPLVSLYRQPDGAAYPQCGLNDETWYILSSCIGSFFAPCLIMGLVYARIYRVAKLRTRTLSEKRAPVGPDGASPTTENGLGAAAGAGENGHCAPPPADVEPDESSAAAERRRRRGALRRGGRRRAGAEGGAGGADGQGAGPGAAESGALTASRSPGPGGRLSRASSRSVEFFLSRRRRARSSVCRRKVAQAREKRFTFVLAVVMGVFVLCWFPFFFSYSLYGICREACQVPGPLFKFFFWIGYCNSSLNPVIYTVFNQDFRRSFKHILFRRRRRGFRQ
Chain of Voltage-gated potassium channel subunit beta-2 (Rattus norvegicus) (P62483 whole entry, looked up): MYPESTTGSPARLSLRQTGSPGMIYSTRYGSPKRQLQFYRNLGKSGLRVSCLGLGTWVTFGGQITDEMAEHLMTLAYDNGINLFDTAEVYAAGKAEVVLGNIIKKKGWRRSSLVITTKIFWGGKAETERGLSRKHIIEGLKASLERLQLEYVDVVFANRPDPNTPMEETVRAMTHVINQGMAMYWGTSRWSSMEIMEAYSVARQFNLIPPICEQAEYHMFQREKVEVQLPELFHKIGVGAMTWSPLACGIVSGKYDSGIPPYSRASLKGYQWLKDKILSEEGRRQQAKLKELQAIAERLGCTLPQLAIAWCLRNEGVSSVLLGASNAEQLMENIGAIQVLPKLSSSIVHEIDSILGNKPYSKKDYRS

As for `Cc1nc2ccc(S(=O)(=O)NCC(=O)N3CCc4ccccc4C3)cc2s1`, the cell count in experiment [1] was determined as 439. Also, the inhibition in experiment [1] was 2.7% (inactive); in experiment [3], -4.9% (inactive); in experiment [7], -4.3% (inactive); in experiment [8] it was -28.9% (inactive). Also, the inhibition of aggregation in experiment [2] is 1.5% (inactive). Further, the nuclei count in experiment [2] was determined as 91.2%; in experiment [3] it was 119%. Further, the fluorescence slope in experiment [4] was -0.563 (inactive). In experiment [5], the NADPH fluorescence slope is 3.2e-05 (inactive). In experiment [6], the slope was 0.00627 (inactive).

For `CCCOc1cccc(C(=O)Nc2cc(NC(=O)c3ccco3)ccc2OC)c1`, the cell count in experiment [1] was determined as 436. Also, the inhibition in experiment [1] was 3.8% (inactive); in experiment [3], 8.3% (inactive); in experiment [7] it was 2.93% (inactive); in experiment [8], -15% (inactive). In addition, the inhibition of aggregation in experiment [2] was 2.3% (inactive). Further, the nuclei count in experiment [2] is 101%; in experiment [3], 105%. Moreover, in experiment [4], the fluorescence slope is -0.278 (inactive). In addition, the NADPH fluorescence slope in experiment [5] is -2.4e-05 (inactive). Moreover, the slope in experiment [6] was 0.00685 (inactive).

As to `O=C(CCS(=O)(=O)c1cccc2nsnc12)N1CCN(Cc2ccc3c(c2)OCO3)CC1`, the cell count in experiment [1] turned out to be 582. Also, the inhibition is 4.1% (inactive) in experiment [1], -84.7% (inactive) in experiment [3], 2.36% (inactive) in experiment [7] and 14.2% (inactive) in experiment [8]. Moreover, in experiment [2], the inhibition of aggregation is -47.2% (inactive). For the same compound, the nuclei count in experiment [2] was 53.4%; in experiment [3], 97.8%. Also, the fluorescence slope in experiment [4] is -0.533 (inactive). In addition, the NADPH fluorescence slope in experiment [5] is -4.8e-05 (inactive). In addition, in experiment [6], the slope was 0.00459 (inactive).

As for `COc1ccc(OC)c(-c2cc(C(=O)NCc3cccs3)no2)c1`, the cell count in experiment [1] came out at 248. For the same compound, the inhibition in experiment [1] was 1.3% (inactive); in experiment [3] it was -23.8% (inactive); in experiment [7] it was 3.16% (inactive); in experiment [8], 32% (inactive). Also, the inhibition of aggregation in experiment [2] was 29.5% (inactive). Further, the nuclei count in experiment [2] amounted to 101%; in experiment [3], 124%. Besides, the fluorescence slope in experiment [4] is -0.487 (inactive). Moreover, in experiment [5], the NADPH fluorescence slope was -5.5e-06 (inactive). Moreover, in experiment [6], the slope is 0.00616 (inactive).

With `COC(=O)c1ccc(CNC(=O)CSc2nc3sc(C)c(C)c3c(=O)n2C)o1`, the cell count in experiment [1] was found to be 319. Also, the inhibition was 3.3% (inactive) in experiment [1], 5.6% (inactive) in experiment [3], -0.162% (inactive) in experiment [7] and 29.6% (inactive) in experiment [8]. The inhibition of aggregation in experiment [2] was 12.1% (inactive). For the same compound, the nuclei count is 94.6% in experiment [2] and 95.6% in experiment [3]. Besides, in experiment [4], the fluorescence slope was -0.434 (inactive). In addition, in experiment [5], the NADPH fluorescence slope was -4e-05 (inactive). Further, in experiment [6], the slope is 0.00252 (inactive).

For the compound `O=C(CN1C(=O)COc2ccccc21)N(Cc1cccnc1)Cc1ccccc1F`, in experiment [1], the cell count came to 661. For the same compound, the inhibition is -2.9% (inactive) in experiment [1], -6.3% (inactive) in experiment [3], 15.9% (inactive) in experiment [7] and 32.6% (inactive) in experiment [8]. Besides, the inhibition of aggregation in experiment [2] was -5.5% (inactive). The nuclei count in experiment [2] was 77.4%; in experiment [3], 106%. Further, the fluorescence slope in experiment [4] was -0.324 (inactive). In addition, in experiment [5], the NADPH fluorescence slope is -5.8e-05 (inactive). For the same compound, in experiment [6], the slope is 0.00465 (inactive).

Take `O=C1CC(N2CCN(C3CCc4ccccc4C3)CC2)C(=O)N1c1ccccc1` (centres undefined): the cell count in experiment [1] worked out at 288. For the same compound, the inhibition in experiment [1] is 4% (inactive); in experiment [3], 6.6% (inactive); in experiment [7], 17.3% (inactive); in experiment [8], 28.1% (inactive). Further, in experiment [2], the inhibition of aggregation was 0.8% (inactive). The nuclei count was determined as 88.6% in experiment [2] and 121% in experiment [3]. In addition, the fluorescence slope in experiment [4] is -0.378 (inactive). Also, the NADPH fluorescence slope in experiment [5] was -9.9e-05 (inactive). In addition, the slope in experiment [6] was 0.00552 (inactive).

`CC(C)=CCCC(C)CN(C)CCc1ccccn1` (centres undefined): the cell count in experiment [1] was found to be 281. The inhibition was -2.1% (inactive) in experiment [1], -75.4% (inactive) in experiment [3], -1.84% (inactive) in experiment [7] and 20.8% (inactive) in experiment [8]. In addition, the inhibition of aggregation in experiment [2] is 27.8% (inactive). Besides, the nuclei count worked out at 92.8% in experiment [2] and 108% in experiment [3]. For the same compound, the fluorescence slope in experiment [4] was -0.448 (inactive). Also, the NADPH fluorescence slope in experiment [5] was -0.000147 (inactive). For the same compound, the slope in experiment [6] was 0.00676 (inactive).

On to `CCOC(=O)C(C)(C)Sc1nc2c(cnn2-c2ccc(C)cc2)c(=O)[nH]1`, for which the cell count in experiment [1] was 387. The inhibition is -1.6% (inactive) in experiment [1], -44.8% (inactive) in experiment [3], 9.78% (inactive) in experiment [7] and 34% (inactive) in experiment [8]. The inhibition of aggregation in experiment [2] is -13.4% (inactive). In addition, the nuclei count in experiment [2] and in experiment [3] was 106% throughout. Also, the fluorescence slope in experiment [4] was -0.626 (inactive). Moreover, in experiment [5], the NADPH fluorescence slope was -2.5e-05 (inactive). Besides, the slope in experiment [6] is 0.00578 (inactive).
